# Experiments:
# Assay in all cases: PBM binding z-score (relative to random genomic background probes); higher = stronger binding; sequences stand for … in GC…GCGATTGACAGCGTAGAATGAAGG
# [1] = tested on: FXR:RXRa (NR concentration 270 nM, RXRa partner concentration 90 nM)
# In short: (§1)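 Custom Agilent 4×180K protein-binding microarrays carried double-stranded probes, each with a 34-nt variable region. These regions held direct-repeat seeds, single-nucleotide variants, half-site ablations and random human genomic background sequences. Ligand-free nuclear receptor dimers were incubated on the arrays for 1 h, antibodies against each partner (one per run) detected binding, and scanned fluorescence was regression-normalized. Binding z-scores take the random background probes as reference.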
# [2] = tested on: LXRa:RXRa (NR concentration 270 nM, RXRa partner concentration 90 nM)
# In short: as §1
# [3] = tested on: LXRa homodimer (NR concentration 270 nM)
# In short: as §1
# [4] = tested on: LXRb:RXRa (NR concentration 270 nM, RXRa partner concentration 90 nM)
# In short: as §1
# [5] = tested on: LXRb homodimer (NR concentration 270 nM)
# In short: as §1
# [6] = tested on: PPARa:RXRa (NR concentration 270 nM, RXRa partner concentration 90 nM)
# In short: as §1
# [7] = tested on: PPARg:RXRa (NR concentration 180 nM, RXRa partner concentration 90 nM)
# In short: as §1
# [8] = tested on: PPARg:RXRa 270nM:90nM, anti-RXR (NR concentration 270 nM, RXRa partner concentration 90 nM)
# In short: as §1
# [9] = tested on: PPARg:RXRa 30nM:10nM, anti-RXR (NR concentration 30 nM, RXRa partner concentration 10 nM)
# In short: as §1
# [10] = tested on: PPARg:RXRa 90nM:30nM, anti-RXR (NR concentration 90 nM, RXRa partner concentration 30 nM)
# In short: as §1
Sequence,PBM binding z-score [1],PBM binding z-score [2],PBM binding z-score [3],PBM binding z-score [4],PBM binding z-score [5],PBM binding z-score [6],PBM binding z-score [7],PBM binding z-score [8],PBM binding z-score [9],PBM binding z-score [10]
GCAGACAGGTGAAACGCAGGTAGCTCAGGGTGGC,-0.298,-0.318,-0.974,-0.61,-1.08,0.412,0.213,-0.178,-0.645,-0.382
TCTTGTAGATCAAGAGGAGGTTAAGAAAGATCGA,0.338,0.95,-0.0702,0.725,-0.517,1.22,-0.0325,1.24,2.38,1.6
TCTGTTAGTTGATTAGGGCAACCGAAACAGCGGA,0.614,0.576,0.141,0.571,1.9,0.523,0.000964,1.9,3.28,2.74
GCTATTAGTTGAAAGGACAACCGAATGATTCTCG,-0.0393,-0.0503,-0.151,-0.41,-0.0299,0.0455,0.857,1.45,0.556,0.958
CAGCCTAGGTCAGGGCCAGTAGAGGAGGAACGTT,1.51,0.675,-0.538,0.358,-1.25,1.97,0.595,0.833,-0.754,0.0745
TCTATTAGTTGCTTAGGGCAACCGAAACAGCGGA,0.577,0.582,0.0862,0.602,0.556,0.886,-0.0516,1.87,3.56,2.88
TCATAAAGGTAATACAGGTGAAAGTCGGCATCTA,1.53,2.4,0.378,1.49,0.311,2.48,1.23,3,4.29,3.61
ATCGCTAGGTAACCAAGTTCAGTGAATGCCGAAC,-0.315,0.156,-0.0176,-0.126,-0.754,0.318,-0.0825,-0.186,-0.453,-0.0897
GCAGCTAGGTCAGGTTGGTCAGCTAACGGGTACG,1.03,0.422,-0.282,-0.023,-0.983,1.2,0.443,0.714,-0.586,-0.0508
CGTCCAAGGTCAAAGCTAGGTCAGTGAAAGCATT,7.24,5.98,2.25,4.54,1.44,5.65,4.63,5.54,1.86,4.09
CCTACTGGGCCAAGGTCACTGATCAGTCAAAGCA,3.03,2.64,0.281,2.79,-0.518,4.1,4.17,4.62,2.22,3.93
ATACCAAGGTGATCGTGAGGCCGTTGATACTAAC,0.369,0.246,-0.0793,0.0516,-0.198,0.139,0.361,0.165,0.0132,0.0891
CCGAGTAGGCTATGGGGCATTCAGGCAACGGTGA,-0.882,-1.01,-0.67,-0.799,-1.07,0.341,1.43,2.92,0.549,2.35
AATACAGGGTCACTAGGCCAAAGTAGGTACGAAT,6.51,4.99,1.08,4,1.01,6.26,8.6,6.83,4.18,6.09
CCTTACGGGTCACGAGGTTATATCACGACGAGCG,7.05,4.73,0.668,4.12,-0.0743,6.05,7.17,6.76,3.62,5.46
GCTCGGAGAACAAGGTCAGAGCTTTGTCCGTAGA,1.25,1.41,-0.275,1.11,-1.02,2.37,0.176,0.774,-0.425,0.29
AGTCAACGTTCAGGACGAGGTAACGTAAAGCACG,-0.0969,-0.468,-0.628,-0.496,-0.581,-0.416,0.73,-0.278,-0.327,-0.0729
CCTCCTGGGCCAAGGTCATTGATCAGTCAAAGCA,2.96,2.89,1.06,2.86,-0.68,3.57,1.39,2.83,0.457,1.75
GCGACTGGGGCATAAGCAGGTTACCATAACTTAA,-0.0719,0.177,-0.305,0.583,-0.304,1.24,1.62,2.1,0.29,1.26
CCTATTAGTTGACCTTAAGGGCAACCGAAGCTCG,6.12,4.18,2.42,4,1.3,4.75,1.81,3,1.29,2.42
AATACAGGGTCATCGAAGGCCAGAGTACGCACAG,6.84,6.3,1.75,4.59,1.53,5.67,6.5,6.11,2.56,4.66
TCTATTAGGTGATTAGGGCAACCGAAACAGCGGA,0.654,0.587,0.0646,0.425,0.526,1.86,2.13,2.98,3.56,2.97
AGAATGAGGTTAAGATCACGGAAACAGAATACAT,2.44,1.8,0.0665,1.91,0.115,3.74,2.6,2.66,1.17,2.11
GATACAGGGTCAGCTATAGGCCAGAGTATGGAAA,4.11,2.57,-0.223,2.13,-0.306,4.24,3.43,3.17,0.857,2.08
